# Screens as filed in PubChem BioAssay.
# ATXN2 expr inh – reduces ATXN2 reporter expression in HEK-293 cells; HEK-293 ATXN2-luciferase reporter, luminescence, 24 h; Potency, µM (series often up to 57 µM), most hits filed as inhibitors; 360,000 compounds, 0.72% hits; note: nearly all actives have a fitted effect of over 55% in size
#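 qHTS (up to 57 uM final) was run with 24 h compound exposure of reporter cells at 37 °C. Each well was multiplexed: SteadyGlo luminescence measured ATXN2-luciferase expression after a fluorogenic Gly-Phe-AFC viability readout (25 uM final).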
# Integrin act MD – activators of alpha7 integrin expression for muscular dystrophy | alpha7betagal myoblasts, beta-gal FDG fluorescence, 48 h | Potency, µM (series often up to 38.3 µM), usual class: activators | 350,000 compounds, 0.064% hits; note: nearly all actives have a fitted effect of over 60% in size
#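 alpha7betagal+/- myoblasts (passage 13, 250/well) treated 48 h at 37C with compounds at 1:260 dilution of DMSO stock. Lysed, then beta-galactosidase activity read as FDG fluorescence (ex 480/em 540) after 30 min, with pre-read for autofluorescence.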
# D3 antag – antagonists of human D3 dopamine receptor. P35462. D3R cells, DiscoveRx beta-arrestin luminescence, antagonist mode; stronger effect = lower value. max response, negative = inhibition, %. 360,000 compounds, 2.5% hits. AID 652054; in the data active = max response below about -50%; inconclusive = no clear call, values can overlap the other calls
# Target sequence (P35462 whole entry, looked up): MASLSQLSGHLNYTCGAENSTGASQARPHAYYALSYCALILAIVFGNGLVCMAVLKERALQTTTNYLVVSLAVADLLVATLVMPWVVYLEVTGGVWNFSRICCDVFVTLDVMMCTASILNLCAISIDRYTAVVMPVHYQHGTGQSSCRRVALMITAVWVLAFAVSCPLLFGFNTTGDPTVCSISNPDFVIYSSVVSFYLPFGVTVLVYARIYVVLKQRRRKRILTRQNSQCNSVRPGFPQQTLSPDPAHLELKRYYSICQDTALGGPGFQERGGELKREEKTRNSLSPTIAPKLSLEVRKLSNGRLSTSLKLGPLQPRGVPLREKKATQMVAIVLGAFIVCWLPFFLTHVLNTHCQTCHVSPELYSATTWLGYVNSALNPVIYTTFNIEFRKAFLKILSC
#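 Cells expressing the human receptor were seeded at 1500 cells/well, incubated overnight at 37 degrees C in 5% CO2, then exposed to library compounds with dopamine controls for 90 minutes at 37 degrees C before luminescent detection.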
# S2 tox – reduces viability in counter-screen for ATXN expression inhibitors; 400,000 compounds, 0.49% hits; S2 cells (HEK-293 line with an ATXN2-luciferase reporter) viability, CellTiter-Fluor protease fluorescence, 24 h; AID 651635; Potency, µM (series often up to 56.7 µM), usual class: cytotoxic; note: nearly all actives have a fitted effect of over 40% in size
# D3 ag – agonists of human D3 dopamine receptor; P35462; D3R DiscoveRx beta-arrestin cells, luminescence, 90 min; max activation, %; 410,000 compounds, 0.58% hits; AID 652048; in the data active = max activation above about 30%
#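 Agonist-mode cell screen: cells plated at 1500/well and incubated overnight at 37 °C, then exposed to library compounds for 90 min at 37 °C. Detection reagent was added for 30–60 min at room temperature, and luminescence was read.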
# IL1B secr inh – blocks inflammasome-driven IL-1 beta release | THP-1 LPS/ATP IL-1B secretion, AlphaLISA, 16 h; stronger effect = lower value | activity change, % at 57.5 µM | 360,000 compounds, 4.7% hits; in the data active = activity change below about -50%; inconclusive = mostly about -30% to -49%
#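 THP-1 cells pretreated 1 hr with compounds (up to 57.5 uM final), then stimulated with LPS (250 ng/mL final) plus ATP (1.25 mM final); secreted IL-1B measured by AlphaLISA after 16 hr, decreased signal indicating inhibition.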
# A number is an active result; 0 = inactive; ? = inconclusive; - = no result shown. The list is not random: actives were taken first. Their share in the collection is about 7%. Unless noted, calls come from the whole dose curve; as a rule, active = well fitted curve in the direction sought with a large enough effect; inconclusive = small, poorly fitted or top-dose-only effect, or another doubt; inactive = no such curve, though single readings can be large; an effect the other way counts as inactive or inconclusive.
SMILES,ATXN2 expr inh,Integrin act MD,D3 antag,S2 tox,D3 ag,IL1B secr inh
CCn1c(COc2ccccc2C)nnc1SCC(=O)Nc1ccc2c(c1)OCCO2,0,0,0,0,0,0
Cc1cccc(C(=O)NNC(=O)c2ccccc2O)c1,-,0,0,0,0,0
O=C(Nc1nc(-c2ccc(-c3ccccc3)cc2)cs1)C1CCCO1 (stereo not drawn),0,0,0,0,0,?
N#C/C(=C\c1ccc(O)c(O)c1)C(=O)NCCCc1ccccc1,0,-,-80,0,0,0
CCCOc1ccc(Oc2nc(NCC(C)C)nc(N3CCOCC3)n2)nn1,-,-,-,-,0,-
CC1CCCN(S(=O)(=O)c2ccc(NC(=O)CNC3CCCC3)cc2)C1 (stereo not drawn),?,0,0,0,0,?
NC(=O)c1nn(-c2cccc(Cl)c2)c(=O)cc1O,0,0,0,0,0,0
O=C(CCS(=O)(=O)c1ccc(Br)cc1)N1CCN(Cc2ccccc2)CC1,0,0,0,0,0,0
O=S(=O)(c1cnc(Cl)c(Br)c1)N1CCc2ccccc21,?,0,-53,?,0,-103
CCn1c(SCc2ccc(F)cc2)nc2c(c1=O)SCC2,0,0,0,-,0,0
COc1ccc(CN2CCC(N3CC(C)OC(C)C3)CC2)c(OC)c1OC (stereo not drawn),0,0,0,0,0,0
CC(C)=C1C2CCC1C1C(=O)N(CCc3ccccc3)C(=O)C21 (stereo not drawn),0,0,0,0,0,0
CC(=O)N(Cc1c(C#N)c2ccccc2n1C)c1ccccc1,0,0,0,0,0,0
CC(NC(=O)c1ccccc1)c1nnc(SCC(=O)NC2=NCCS2)n1C (stereo not drawn),0,0,0,0,0,0
CC1CCc2cc(F)ccc2N1C(=O)c1cc2nc(-c3ccco3)cc(C(F)(F)F)n2n1 (stereo not drawn),0,0,0,0,0,0
CCOC(=O)[C@]12CCCC=C1N(Cc1ccc(Cl)cc1Cl)C(=O)[C@H](CC(=O)NCC1CCCCC1)C2,0,-,0,?,0,-62
Cc1ccc(CSc2nnc3c(n2)OC2(Nc4ccccc4-3)C(=O)Nc3ccc(F)cc32)cc1 (stereo not drawn),0,0,?,0,0,0
COc1ccccc1-c1nnc(NC(=O)CCS(=O)(=O)c2ccc(F)cc2)o1,-,0,0,?,0,0
CC1CCC(C#N)(N(C)C(=O)CSc2nnc(C3CC3)n2C2CC2)CC1 (stereo not drawn),0,0,0,0,0,0
CC(C)C[C@@H]1NC(=O)[C@H](C(C)C)NC(=O)c2cc([N+](=O)[O-])cc(I)c2OCC[C@@H](C(N)=O)NC1=O,0,0,-52.8,0,0,0
Cc1cc(N)ccc1-n1c(C)ccc1C,0,0,0,0,0,?
COc1cccc(/C=N/NC(=O)N/N=C/c2cccc(OC)c2O)c1O,?,0,0,0,0,-96.8
CCCCC(CC)COP(=O)(OCC(CC)CCCC)OCC(CC)CCCC (stereo not drawn),0,-,0,?,0,-72
O=C(Nc1ccc(N2CCN(C(=O)c3ccco3)CC2)cc1)c1ccccc1Br,0,0,0,0,0,-62
CCC(C)n1c(=O)c2sccc2n2c(CCCC(=O)NCc3ccccc3Cl)nnc12 (stereo not drawn),-,-,-,-,0,-
SMILES,ATXN2 expr inh,Integrin act MD,D3 antag,S2 tox,D3 ag,IL1B secr inh
O=C(Nc1ccc(Cl)c(C(F)(F)F)c1)c1ccncc1,0,0,0,0,0,0
COc1ccccc1CNc1nc(NC(C)C)nc2cc(-c3ccccc3)sc12,20µM,-,-64,14µM,0,-115
O=C(CC12CC3CC(CC(C3)C1)C2)N1CCCC1,0,0,0,0,0,0
O=S(=O)(Cc1cc(Cl)nc(-c2ccncc2)n1)c1ccccc1,0,0,0,0,0,-97
O=C(CCN1CCN(c2ccccc2F)CC1)Nc1ccccc1F,0,0,0,0,32,0
CCOC(=O)c1cccc(NC(=O)Cn2c(=O)nc(-c3ccccc3)c3ccccc32)c1,0,-,-,0,0,-
CSc1ccc(C(=O)C2CCCN(Cc3ccc(N4CCNC4=O)cc3)C2)cc1 (stereo not drawn),0,0,0,0,0,-97
CCOc1ccc(NC(=O)CCCN2C(=S)NC(C)(C)CC2C)cc1 (stereo not drawn),0,0,0,0,0,0
CC(=O)N1CCOc2ccc(S(=O)(=O)N3C(C)CCCC3C)cc21 (stereo not drawn),0,0,0,0,0,0
Cc1cc(N(CCO)CCO)ccc1N=Nc1cc(F)ccc1F,0,0,-73.6,?,0,-74.6
O=C1N=C(N2CCc3ccccc3C2)S/C1=C\c1cccc(O)c1,0,0,0,0,0,-56
Cc1nn(-c2ccc(C(=O)OC(C)C)cc2)c(C)c1[N+](=O)[O-],0,0,0,0,0,0
Cc1ccccc1C(=O)N1CCN(C(c2ccccc2)c2ccccc2)CC1,-,0,0,?,0,0
Nc1nc(=O)n(C2OC(CO)C(O)C2O)cc1F (stereo not drawn),?,-,-78,?,0,0
O=C(NC1CCCCC1)c1ccc2ccccc2c1O,-,0,0,0,0,-61.4
CN(Cc1ccccc1)c1nc(N)c([N+](=O)[O-])c(NCc2ccccc2)n1,0,0,0,0,0,-51.1
CN1C2CCC1/C(=C\c1ccccc1)C(=O)/C2=C\c1ccccc1,25µM,0,0,?,0,-95
COc1cc2c(NC3CCN(C(C)C)CC3)nc(C3CCCCC3)nc2cc1OCCCN1CCCC1,22µM,-,-,-,-,-
CC(/C=C/c1ccccc1)=N/NC(=O)CCC(=O)Nc1ccccc1C,0,0,0,0,0,0
Fc1ccc(CNc2nc(-c3cccnc3)nc3ccccc23)cc1,?,0,0,0,0,-69
CCc1ccc2c(CN3CCc4cc(OC)c(OC)cc4C3)cc(=O)oc2c1,0,0,0,-,31,0
